# High-throughput results: PubChem BioAssay, National Center for Advancing Translational Sciences (NCATS)
# The list is not random: actives were taken first. Their share in the collection is about 6.2%.
# VP16 counter – inhibits Gal4-VP16 luciferase reporter, ROR gamma counter-screen | Drosophila S2 Gal4-VP16 UAS-luciferase, luminescence, 20 h | Potency, µM (highest dose often 53.6 µM), for the others: top-dose activity, negative = inhibition, actives largely listed as inhibitors | actives 3.5% (n = 310,000) | AID 2546;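 note: Gal4-VP16 expression switched on by copper sulfate through the metallothionein promoter; nearly all actives have a fitted effect of over 50% in size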
# Luc counter – counter-screen: inhibitors of Kinase-Glo firefly luciferase | Kinase-Glo luciferase, ATP luminescence, 8 min | Potency, µM (highest dose often 38.3 µM), for the others: top-dose activity change, negative = inhibition, actives largely listed as inhibitors | actives 0.28% (n = 200,000) | AID 1379; note: nearly all actives have a fitted effect of over 60% in size
#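 Inhibition of Kinase-Glo luciferase light generation was assessed at 10 uM ATP in pH 7.2 imidazole buffer, with luminescence measured after eight minutes at ambient temperature.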
# RORgamma inh – ROR gamma (mouse) transcription inhibition; Drosophila S2 Gal4-RORgamma UAS-luciferase reporter, 20 h; P51450; AID 2551; actives 5.4% (n = 310,000); Potency, µM (series often up to 53.6 µM), for the others: top-dose activity change, negative = inhibition, most hits filed as inhibitors; note: nearly all actives have a fitted effect of over 60% in size
# Target sequence (P51450 whole entry, looked up, the tested form may be a part): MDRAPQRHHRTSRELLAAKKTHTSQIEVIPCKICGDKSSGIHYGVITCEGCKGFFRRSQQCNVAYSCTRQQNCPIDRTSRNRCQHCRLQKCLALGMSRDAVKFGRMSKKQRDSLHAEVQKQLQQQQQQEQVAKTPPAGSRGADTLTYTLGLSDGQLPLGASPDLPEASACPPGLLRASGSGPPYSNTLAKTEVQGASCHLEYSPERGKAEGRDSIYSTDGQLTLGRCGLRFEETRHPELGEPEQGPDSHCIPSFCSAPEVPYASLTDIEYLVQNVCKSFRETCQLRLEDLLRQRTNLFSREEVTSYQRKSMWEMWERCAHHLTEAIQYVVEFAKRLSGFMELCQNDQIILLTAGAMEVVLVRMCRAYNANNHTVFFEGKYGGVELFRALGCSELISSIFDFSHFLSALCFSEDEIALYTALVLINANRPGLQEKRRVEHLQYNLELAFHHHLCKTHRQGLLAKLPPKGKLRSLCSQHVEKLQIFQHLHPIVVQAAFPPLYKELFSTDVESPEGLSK
#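 Drosophila Schneider cells stably carrying a metallothionein-driven Gal4 DBD–ROR gamma fusion and a UAS-Photinus luciferase reporter were exposed to compound for 1 hr, then induced with copper sulfate (700 uM final) for 20 hr at ambient temperature before luminescence reading.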
# * = called active by the depositor; ? = inconclusive; nt = not tested or not shown; [ ] = remark or other dose. Calls come from the whole dose curve; as a rule, active = well fitted curve in the direction sought with a large enough effect; inconclusive = small, poorly fitted or top-dose-only effect, or another doubt; inactive = no such curve, though single readings can be large; an effect the other way counts as inactive or inconclusive. % is set by controls: 0 for no effect and ±100 for the full control effect; potency is the fitted concentration of half-maximal effect.
SMILES,VP16 counter,Luc counter,RORgamma inh
O=C(NC(=S)NCCc1ccccc1)c1ccco1,?,nt,6.3µM*
Cc1ccc(-n2c(C)n[nH]c2=S)cc1C,?,5%,11µM*
C[C@@H](C(=O)Nc1ccc2ccccc2c1)[C@H]1C[C@]1(C)[C@H](NS(=O)(=O)c1ccc2ccccc2c1)c1ccccc1,-11%,1%,-18%
O=C(Nc1nc(-c2ccccn2)cs1)c1cc(Cl)ccc1[N+](=O)[O-],2.8µM*,-7%,1.1µM*
O=C(O)c1ccc(NC(=S)N2CCCCC2)cc1,4%,-1%,-3%
Cc1nnc(SCC(=O)Nc2ccc(N(C)C)cc2)n(N)c1=O,0%,0%,-24%
COC(=O)c1ccc2nc(NC(=O)CN3C(=O)CCC3=O)sc2c1,-8%,-5%,2%
C=CCn1c(C)cc(C(=O)COC(=O)[C@@H](NC(=O)c2ccccc2Cl)C(C)C)c1C,13µM*,?,14µM*
CCCn1c(C(C)NC(=O)c2ccccc2)n[nH]c1=S (stereo not given),-4%,nt,17%
C=CCOc1ccc2c(=O)n(C)c3ccccc3c2c1,2%,nt,8%
COc1ccccc1NC(=O)c1nc(S(=O)(=O)Cc2ccccc2)ncc1Cl,5µM*,nt,7.1µM*
Clc1ccccc1CNCc1ccncc1,-8%,-1%,7%
NC(=O)c1nsc(C(=O)N(c2ccc(F)cc2)C(C(=O)NCC2CCCO2)c2c[nH]c3ccccc23)c1N (stereo not given),16µM*,nt,-113%
CCCn1nnnc1NCc1cc(Br)ccc1OC,?,-12%,5%
O=C(Cc1ccccc1)NCCSC1CCCCC1,12%,3%,40%
COc1ccc(NC(=S)Nc2cccc3cnccc23)cc1,1%,0%,-32%
CCOC(=O)CN1NC2(CCC(C(C)(C)C)CC2)NC1=S (stereo not given),?,-2%,10µM*
Cc1ccc(NS(=O)(=O)c2cccc(C(=O)NCCc3c[nH]c4ccccc34)c2)c(C)c1,22µM*,nt,?
O=c1[nH][nH]c(-c2ccccc2O)c1C(C[N+](=O)[O-])c1ccccc1 (stereo not given),?,4%,-14%[10 µM]
CC(C)=O,-17%,nt,14%
Cn1c(Oc2ccccc2NCc2cccc(Br)c2)cc(=O)n(C)c1=O,-1%,-6%,?
C/C(=C\C(=O)c1ccc(Br)cc1)NNC(=O)c1ccc(O)cc1,4.5µM*,nt,5µM*
Cc1cc(C)c2c(n1)nn1c(N3CCN(Cc4ccccc4)CC3)cc(C)nc21,4%,13%,-33%
CC(=O)N(C)C1=C(N2CCOCC2)C(=O)c2ccccc2C1=O,?,-11%,8.9µM*
CN(C)S(=O)(=O)n1cc(/C=C(\NC(=O)c2ccccc2)C(=O)N2CCCC2)c2ccccc21,-3%,nt,18%
SMILES,VP16 counter,Luc counter,RORgamma inh
COc1ccc(Cc2noc(CN3CCCN(Cc4ccc(F)cc4)CC3)n2)cc1OC,1%,1%,35%
O=c1c2ccccc2[nH]c(=S)n1Cc1ccccc1Cl,5µM*,nt,3.5µM*
Cc1cc(OCCOc2cccc3cccnc23)cc(C)c1Cl,-29%,-1%,20µM*
CCCn1c(SC/C(O)=C(\C#N)c2nc3ccccc3[nH]2)n[nH]c1=O,-29%,3%,2%
Cc1ncc(CN2CCCC(C(=O)Nc3ccc(-c4cccc(F)c4)cc3)C2)cn1 (stereo not given),-18%,nt,27%
CN(Cc1ccco1)C(=O)Cn1nc(-c2ccc(Cl)cc2)ccc1=O,-1%,-1%,28%
CC1CCN(CCn2c(=S)[nH]c3cc4c(cc3c2=O)OCO4)CC1,6%,-1%,-20%
CC(=O)c1ccc(NC(=S)Nc2cccc(Cl)c2C)cc1,?,-1%,11µM*
O=C(/C=C/Nc1ccc(Br)cc1F)c1ccco1,7.9µM*,13µM*,7.1µM*
Cc1nc(NCCOc2ccccc2)sc1C(=O)Nc1ccccc1,-1%,nt,-34%
CCc1n[nH]c(=S)n1/N=C/c1ccccn1,-3%,nt,2%
COc1cc2c(C#N)c(N3CCCC3)nc(N)c2c(N)n1,-17%,nt,-6%
COCCNC(=O)Cn1nc(-c2ccc(Cl)cc2)c2ccccc2c1=O,1%,nt,-1%
N#Cc1ccc(NC(=O)Nc2cccc(C#N)c2)cc1,-6%,nt,26%
COc1cccc2c3c(c(C)nc12)CC(CO)O3 (stereo not given),1%,0%,0%
CN=C1C=CC(=C(c2ccc(N(C)C)cc2)c2ccc(N(C)C)cc2)C=C1,2.5µM*,nt,?
Cc1nn(CC(=O)N2CCOCC2)c(=O)c2nn(-c3ccccc3)c(C)c12,-11%,nt,0%
COc1ccccc1CNC(=O)Cc1ccc(C)cc1,-20%,1%,15%
COC(=O)c1ccc(-n2nnnc2SCc2ccccc2OC)cc1,?,2%,38%
CCc1ccc(/C=C2\SC(=S)N(CCCC(=O)Nc3ccc(C(=O)O)cc3)C2=O)cc1,?,nt,4µM*
CCc1ccc2nc(NC(=O)c3cc(C)on3)sc2c1,?,-9%,5.6µM*
O=C(NC(=S)Nc1ccc(S(=O)(=O)N2CCCC2)cc1)C1CC1,-1%,-2%,10µM*
CCN(C(N)=S)c1ccccc1,-14%,1%,11µM*
CN(C)C(=O)c1cnc(-c2ccccc2)nc1-c1ccccc1,0%,nt,4%
COc1ccc(C(=O)NNC2CC(=O)N(Cc3ccccc3)C2=O)cc1OC (stereo not given),-11%,-1%,2%
SMILES,VP16 counter,Luc counter,RORgamma inh
CC(C)(C)C1=CC(=Nc2ccccc2N)C=C(C(C)(C)C)C1=O,5%,0%,-11%
CC(C)(C)OC(=O)CNC(=O)c1nc[nH]c1C(=O)NCc1ccccc1,?,nt,7.1µM*
COC(=O)c1ccc2nc(NC(=O)C(C)C)sc2c1,-27%,1%,?
COc1ccccc1/C=C\C(=O)OC[C@@H]1CCCN2CCCC[C@H]12,-1%,1%,0%
CC(NC(=O)c1ccco1)C(=O)NC(C)c1cc(F)c(Cl)cc1Cl (stereo not given),-5%,nt,-15%
C/C(CC(=O)NC12CC3CC(CC(C3)C1)C2)=N\NC(=O)c1ccc(F)cc1,?,nt,18µM*
Cc1nc2scc(C)n2c(=O)c1S(=O)(=O)N1CCN(c2ccc([N+](=O)[O-])cc2)CC1,1%,nt,5%
Cc1c(CCO)c(=O)[nH]n1S(=O)(=O)c1ccc([N+](=O)[O-])cc1,-23%,nt,?
COc1ccc(C2(O)CCN(C(=O)NC3CCCCC3)CC2)cc1,-10%,-1%,27%
CC1(c2ccc(OC(F)F)cc2)NC(=O)N(CC(=O)Nc2cccc(F)c2)C1=O (stereo not given),0%,nt,26%
CCCNc1c(NS(=O)(=O)c2cccc(C#N)c2)c(=O)oc2ccccc12,-7%,nt,-2%
Cc1nc2sccn2c(=O)c1Br,0%,0%,27%
O=C(CCn1cnnn1)Nc1ccccc1,0%,nt,6%
CCCCCCCCCCCCCCCCCC(=O)OCC(O)CO (stereo not given),-13%,nt,5%[10 µM]
